Among all 220,000 compounds or so, about 910 (0.41%) were called active.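 How the source made its calls: active means primary inhibition above the hit cutoff, then over 50% inhibition at one or more dose response concentrations (cut at about 23% in these data, passing the limit was not always enough); inconclusive means conflicting primary data, or primary hits not chosen for dose response; inactive means low primary inhibition, or under 50% at every dose.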 Only a selection was taken, and actives are over-represented in it overall. Entries with a potency or affinity are not part of this list.
Each molecule was assayed against Aminopeptidase N (Plasmodium falciparum (isolate 3D7)) (UniProt O96935) (assay: malaria alanyl aminopeptidase activity blockers – biochemical, fluorogenic H-Leu-NHMec substrate, 1536-well (AID 1445;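 further: plate controls were DMSO full reaction for no effect and no enzyme background for full effect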)). Settings: recombinant M1AAP, H-Leu-NHMec fluorogenic kinetic assay; at 30 µM, active compounds read high unless noted.
Aminopeptidase N (Plasmodium falciparum (isolate 3D7)), sequence (O96935 whole entry, looked up): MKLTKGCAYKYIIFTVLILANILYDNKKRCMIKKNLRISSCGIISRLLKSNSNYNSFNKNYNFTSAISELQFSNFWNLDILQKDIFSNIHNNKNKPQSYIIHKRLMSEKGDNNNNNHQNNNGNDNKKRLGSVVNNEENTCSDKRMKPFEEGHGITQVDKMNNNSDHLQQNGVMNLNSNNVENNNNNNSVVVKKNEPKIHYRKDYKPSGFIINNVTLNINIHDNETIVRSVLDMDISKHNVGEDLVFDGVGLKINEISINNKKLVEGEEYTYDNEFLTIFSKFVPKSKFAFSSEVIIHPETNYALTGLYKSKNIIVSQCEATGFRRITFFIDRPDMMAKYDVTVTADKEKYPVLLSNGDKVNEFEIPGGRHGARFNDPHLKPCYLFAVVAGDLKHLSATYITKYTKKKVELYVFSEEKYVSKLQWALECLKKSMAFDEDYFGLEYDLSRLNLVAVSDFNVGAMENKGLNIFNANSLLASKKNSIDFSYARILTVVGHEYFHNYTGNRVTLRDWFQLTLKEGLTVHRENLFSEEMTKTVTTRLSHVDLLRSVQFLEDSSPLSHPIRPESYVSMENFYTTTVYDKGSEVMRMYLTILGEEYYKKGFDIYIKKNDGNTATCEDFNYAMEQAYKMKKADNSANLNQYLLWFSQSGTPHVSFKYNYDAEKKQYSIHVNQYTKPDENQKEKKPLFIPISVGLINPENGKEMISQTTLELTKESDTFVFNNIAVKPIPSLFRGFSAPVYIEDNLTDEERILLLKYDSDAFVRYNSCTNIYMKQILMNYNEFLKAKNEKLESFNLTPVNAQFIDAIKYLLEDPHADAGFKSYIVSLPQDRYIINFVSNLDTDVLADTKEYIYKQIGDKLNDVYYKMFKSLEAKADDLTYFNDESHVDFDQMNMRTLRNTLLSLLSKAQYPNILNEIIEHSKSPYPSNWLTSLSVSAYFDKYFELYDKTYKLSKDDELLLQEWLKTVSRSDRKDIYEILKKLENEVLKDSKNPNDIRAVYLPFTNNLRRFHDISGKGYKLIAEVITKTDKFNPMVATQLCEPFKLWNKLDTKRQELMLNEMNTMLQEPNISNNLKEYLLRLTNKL

inhibition, active:
C=CCOC(=O)c1cc(-c2ccc(/C=C3\C(=O)NC(=O)C(C#N)=C3C)o2)ccc1Cl 46.9%
CC1CCc2nc3ccc(S(=O)(=O)N4CCC(C(=O)NC5CCCC5)CC4)cc3c(C(=O)O)c2C1 (stereo not drawn) 23.4%
N#Cc1c(NC(=O)CN2CCOCC2)oc(-c2ccccc2)c1-c1ccccc1 23.5%
Oc1ccc(C2=Nn3c(nnc3-c3ccco3)SC2)cc1O 29.3%
COc1cc2c(cc1OC)CN(C(=O)CSc1nnc(C)s1)CC2 25.4%
COc1ccc(NC(=O)CSc2nnc(-c3ccccc3C)n2C)cc1 27.4%

inhibition, inactive:
CC(C)CCNC(=O)c1nnc(Cc2ccc(Cl)cc2)o1 2.74%
COc1cccc2c1OC1(C)CC2NC(=O)N1Cc1ccccc1 (stereo not drawn) 1.39%
CCOC(=O)C1=C(C)N=c2s/c(=C3\C(=O)Nc4ccccc43)c(=O)n2C1c1ccc2c(c1)OCO2 (stereo not drawn) 8.57%
COc1cc(/C=C2\SC(=S)N(NS(=O)(=O)c3ccccc3)C2=O)cc(OC)c1OC 20%
O=C(CSc1nnc(-c2ccccc2)n1C1CCCCC1)Nc1ccc(S(=O)(=O)Nc2ccccn2)cc1 1.56%
COc1ccc([N+](=O)[O-])cc1NC(=O)c1cc(C)c(C)o1 8.9%
CC(C)(C)NC(=O)Cn1c(-c2nonc2N)nc2ccccc21 8.2%
Cc1ccc(S(=O)(=O)Nc2cc(-c3ccc(Cl)cc3)nn2C)cc1 4.66%
O=c1[nH]c(SCc2ccccc2Cl)nc2c1CCC2 -1.92%
O=C(NNC(=O)c1ccccc1Cl)c1ccccc1Cl -3.69%
CCN(CC)c1ccc2c(C)c(CN3CCOCC3)c(=O)oc2c1 7.04%
Cc1ccc(CN2C(=O)N/C(=C/c3ccc(-c4ccc(C(=O)O)cc4)o3)C2=O)cc1 6.65%
Cc1ccc(-c2nc3cc(N)ccc3o2)cc1 6.2%
Cc1ccc([N+](=O)[O-])cc1/C=N/Nc1nnnn1-c1ccccc1 -4.44%
Cc1cccc(NC(=O)CN2C(=O)S/C(=C\c3ccc(O)c([N+](=O)[O-])c3)C2=O)c1 22.4%
CCCCCCCCCc1nc2sc3c(c2c(=O)n1NC(=O)c1ccc([N+](=O)[O-])cc1)CC(C)(C)OC3 3.87%
Cc1cccc(C)c1-n1cccc1/C=C1\SC(=S)N(c2cccc(C(=O)O)c2)C1=O 6.85%
CCS(=O)(=O)N1CCC(C(=O)NCc2ccc(F)cc2)CC1 5.77%
CNc1oc(/C=C/c2ccccc2)nc1C#N 3.76%
CCc1ccc(OCC(=O)NC(NC(=S)Nc2ccc(C)cc2C)C(Cl)(Cl)Cl)cc1 (stereo not drawn) 1.79%
Cc1cc(=O)oc2cc(Oc3ccc(C(N)=O)cc3[N+](=O)[O-])ccc12 30%
CCCOC(=O)Nc1nc2ccccc2o1 -8.89%
O=C(C1CCCCN1S(=O)(=O)c1ccccc1[N+](=O)[O-])N1CCCC1 (stereo not drawn) -3.36%
O=C(N/N=C/c1cccc([N+](=O)[O-])c1)C1COc2ccccc2O1 (stereo not drawn) -7.31%
CCOC(=O)C1=C(C)N(c2ccc(OC)cc2)C(=O)/C1=C\c1ccc(O)c(OCC)c1 4.43%
Cc1ccc(N2C(=O)c3ccccc3C2=O)cc1Cl -2.81%
Cc1nc(N)sc1C(=O)OCC(C)C -4.36%
COc1ccc(NC(=S)NCc2ccccn2)cc1OC 10.7%
Oc1ccc(-c2nc(=S)[nH][nH]2)cc1 44.3%
CCNC(=S)NNC(=O)c1ccncc1 0.26%
Cc1nn(Cc2ccccc2)c(Cl)c1/C=C1\NC(=S)NC1=O 4.75%
CCc1nnc(NC(=O)C2CCCN(c3nc(C)cc(C)n3)C2)s1 (stereo not drawn) 3.57%
CC(CCc1ccco1)NC(=O)Cn1ncc2c1-c1ccccc1OC2 (stereo not drawn) 12.1%
O=C(NCCCc1ccccc1)c1cc([N+](=O)[O-])ccc1Cl 3.08%
COCC(=O)N1CCN(c2cccc(C(F)(F)F)c2)CC1 -4.62%
CC(=O)c1ccc(NC(=O)C(Cc2ccccc2)NC(=O)c2ccco2)cc1 (stereo not drawn) 4.11%
CCOc1ccccc1N(CC(=O)Nc1ccccc1C(=O)NCc1ccco1)S(C)(=O)=O 21%
Cc1cccn2c(=O)c3cc(C(=O)NCC4CCCO4)c(=N)n(CCN4CCOCC4)c3nc12 (stereo not drawn) 8.4%
C=CCc1c(O)c(CC)cc2c(C)cc(=O)oc12 10.9%
Cc1cc(C(=O)OCC(=O)NCc2ccc(Cl)cc2)c(C)o1 -6.7%
CCOC(=O)COc1ccc(N)cc1CC(NC(C)=O)(C(=O)OCC)C(=O)OCC 6.1%
N#Cc1c(N)sc(=S)c2c1CCCC2 9.2%
O=C(NCc1ccco1)C1CCCN(S(=O)(=O)c2cccc3nsnc23)C1 (stereo not drawn) 5.11%
COCc1cc(C)nc(OCC(=O)N/N=C/c2ccco2)c1C#N 9.71%
C/C=C/c1ccc(OCCCCOc2ccc(OC)cc2)c(OC)c1 -1.18%
CC(=O)NS(=O)(=O)c1ccc(NC(=O)c2ccc3c(c2)C(=O)N(CCC(C)C)C3=O)cc1 9.98%
Cc1cccc(C)c1-n1c(C)cc(/C=N/NC(=O)CSc2ncccn2)c1C 4.32%
COC(=O)CSc1nnc(-c2ccc(NS(=O)(=O)c3ccccc3)cc2)o1 7.24%
COc1ccccc1/C=C1\SC(=S)N(N2C(=O)CCCC2=O)C1=O 3%
COc1cc(/C=N/n2cnnc2)ccc1OS(=O)(=O)c1ccccc1[N+](=O)[O-] -1.85%
COc1cc(/C=C/C(=O)O)cc(S(=O)(=O)N2CCc3ccccc32)c1OC 7.41%
O=S(=O)(c1ccc(F)cc1)N1CCN=C1SCc1cccnc1 0.03%
Cc1nc(-c2cccc(NS(=O)(=O)c3ccccc3)c2)cs1 12.7%
Cc1cccc(Nc2c(-c3ccc(N4CCOCC4)cc3)nc3ncccn23)c1 1.09%
O=C(NCc1cccs1)C1CCN(c2ccc(S(=O)(=O)N3CCOCC3)cc2Cl)CC1 -0.57%
CCOC(=O)N1CCN(C(=O)c2ccc3c(c2)ncn3C2CCCC2)CC1 2.32%
Nc1nnc(CSc2ccc(Cl)cc2)s1 -0.69%
CCOC(=O)CNS(=O)(=O)c1ccc2c3c(cccc13)C(=O)N2CC 7.58%
CCOC(=O)c1cc(C)[nH]c(=S)c1C#N 5.55%
Brc1c(CSc2nncn2-c2ccccc2)nc2ncccn12 9.69%
Cc1cc(C)n2cc(CSc3ccc(Br)cc3)nc2n1 -0.36%
O=C(Nc1ccccc1Oc1ccccc1)c1cccc([N+](=O)[O-])c1 6.7%
COc1cc(/C=C(\C#N)C(N)=O)ccc1OS(=O)(=O)c1ccc(C)cc1 12.9%
Cc1oc2c(cc(NS(=O)(=O)c3cccs3)c3ccccc32)c1C(=O)OC(C)C 3.76%
CCC(C)NC(=O)C1CCN(S(=O)(=O)c2ccc(OC)cc2)CC1 (stereo not drawn) 4.22%
COC(=O)c1ccc(OS(=O)(=O)N(C)C)cc1 -0.39%
COc1ccc(O)c(C(=O)c2cc(C#N)c(=O)n(-c3ccc(Cl)cc3)c2)c1 4.39%
Cc1ccc(Cn2cccc(-c3nc4ccccc4s3)c2=O)cc1 10.1%
COCCN(C(=O)c1csnn1)C(C(=O)NC1CCCCC1)c1sccc1C (stereo not drawn) 21.1%
CCN(CC)C(=O)CSc1nc2ccsc2c(=O)n1CCCC(=O)NCCc1ccc(S(N)(=O)=O)cc1 11.4%
O=C(Cc1ccc(-c2ccccc2)cc1)NCc1ccccc1 -0.4%
CC1CCCC(C)N1NC(=O)c1cccc(S(=O)(=O)N2CCc3ccccc32)c1 (stereo not drawn) 1.3%
COc1cc(OC)cc(C2C(C#N)=C(N)Oc3n[nH]c(-c4cccnc4)c32)c1 (stereo not drawn) 14.9%
O=C(CSc1nc(-c2cccs2)cc(C(F)(F)F)n1)NCc1ccco1 8.47%
COc1ccc(OC)c(CN2CCC(C(=O)N(C)CCc3ccc(OC)c(OC)c3)CC2)c1 6.02%
N#Cc1c(-c2ccccc2)nc(SCC(=O)Nc2nnc(C(F)(F)F)s2)[nH]c1=O 17.8%
Cn1cc(CNC(=O)C2c3ccccc3Oc3ccccc32)cn1 13.7%
CCOc1ccccc1NC(=O)CSc1nc2nc(-c3cccs3)cc(C(F)(F)F)c2c(=O)[nH]1 3.01%
CC(C)(C)NC(=O)COc1ccccc1C#N -0.28%
CCN(CC)Cc1oc(CO)cc(=O)c1O 5.8%
O=C(Cc1c[nH]c2ccccc12)N/N=C/c1ccccc1O 20.7%
CC(c1ccccc1)n1c(Cn2ncc3ccccc3c2=O)n[nH]c1=S (stereo not drawn) 7.12%

Reference: PubChem BioAssay AID1445 (SRMLSC, 2008)
